# High-throughput results (PubChem BioAssay)
# Algae TAG accum: inducers of triacylglycerol accumulation in Chlamydomonas reinhardtii algae; Chlamydomonas reinhardtii TAG, Nile Red fluorescence, 72 h; calls only at 10 µM (by protocol); hit rate 0.84% among 44,000; call rule not given here;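 also: hits raise Nile Red signal meaning more stored TAG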
# * marks the source's active call; other numbers are inactive results; i = inactive; + = active, no number. Shown is part of a subset that was picked to be rich in hits.
SMILES,Algae TAG accum
COc1cc(C(=O)Nc2ccc(S(=O)(=O)NC(C)=O)cc2)cc(OC)c1OC,i
COc1cc2c(cc1OC)CN(Cc1cccc(F)c1)CC2,i
CN1CCN(C2C3CC4CC(C3)CC2C4)CC1 (centres undefined),+
CC(C)c1ccc(CN2CCC(O)CC2)cc1,i
O=[N+]([O-])c1cccc(CNC2CCCCCC2)c1,+
CC1CCCCN1S(=O)(=O)c1ccc(NC(=O)c2ccc(Cl)cc2Cl)cc1 (centres undefined),+
O=C(Nc1ccc2c(c1)OCO2)c1ccc2c(c1)OCO2,i
COc1ccc(CSc2ncn[nH]2)cc1Br,i
COc1ccc(OCCCCN2CCCCC2)cc1,i
O=C(O)CC(=O)NC12CC3CC(CC(C3)C1)C2,i
CN(C)c1ccc(NC(=O)C2CC(=O)N(c3ccc(Br)cc3)C2)cc1 (centres undefined),i
COc1ccc(-c2csc(C)n2)cc1[N+](=O)[O-],i
CCc1ccc(CN2CCC(C(=O)N(CC)Cc3ccccc3)CC2)cc1,+
CN1CCN(CC#CC=C(c2ccccc2)c2ccccc2)CC1,+
COc1ccc(N(C)S(=O)(=O)c2ccc(Cl)cc2)cc1,i
COC(=O)Nc1ccc2c(c1)N(C(=O)C(C)N1CCCCC1)c1ccccc1CC2 (centres undefined),i
CC(C)CN(CC(C)C)C(=O)c1cccc(F)c1,i
COc1ccc(NC(=O)C2CC2(c2ccccc2)c2ccccc2)c(OC)c1 (centres undefined),i
CC(C(N)=O)N(c1ccc(Oc2ccccc2)cc1)S(C)(=O)=O (centres undefined),i
CN1CCN(CCOCCOc2ccc(Cl)cc2C(C)(C)C)CC1,i
COc1cc(OC)cc(C(=O)N2CCN(C(=O)C(c3ccccc3)c3ccccc3)CC2)c1,i
CCc1cccc(C)c1NC(=O)C(CC(C)C)N1C(=O)c2ccccc2C1=O (centres undefined),i
Cc1c(C(=O)Nc2ccccc2C(=O)NCc2ccccc2)cccc1[N+](=O)[O-],+
Cc1ccsc1/C=C(\C#N)c1nc(-c2ccc([N+](=O)[O-])cc2)cs1,+
CN1CCN(CCOCCOc2ccccc2-c2ccccc2)CC1,i
SMILES,Algae TAG accum
COc1ccc(CN2CCN(CC3CC4C=CC3C4)CC2)cc1OC (centres undefined),+
CC(O)CNc1cc(N2CCCC2)ccc1[N+](=O)[O-] (centres undefined),i
COc1cccc(N2CCN(Cc3ccco3)CC2)c1,i
CN1CCN(CCCCOc2ccc(C(=O)c3ccccc3)cc2)CC1,i
O=C(Nc1ccc(S(=O)(=O)N2CCCCC2)cc1)c1cccc([N+](=O)[O-])c1,i
CN(c1ccc(C(=O)NC2CCCCCC2)cc1)S(=O)(=O)c1ccccc1,+
O=[N+]([O-])c1ccc(CNC2CCCC2)cc1,+
CC1(C)CC(NC(=O)CC(c2ccccc2)c2ccccc2)CC(C)(C)N1,i
O=C(CC1(O)C(=O)N(Cc2ccc(Cl)cc2)c2ccccc21)c1cccc([N+](=O)[O-])c1 (centres undefined),i
C=CCNC(=O)CN(C1CCCCC1)S(=O)(=O)c1ccc(Br)cc1,i
Cc1ccc(C23CC4CC(CC(C(=O)N5CCCC5)(C4)C2)C3)cc1,i
Clc1cccc(N2CCN(Cc3cccs3)CC2)c1,i
CCOc1ccc(C2CCC(=O)NC2=O)cc1 (centres undefined),i
O=C(Nc1ccc([N+](=O)[O-])cc1)c1c(F)c(F)c(F)c(F)c1F,+
O=[N+]([O-])c1ccc(CNC2CCCc3ccccc32)cc1 (centres undefined),i
COc1cccc(N2CCN(Cc3ccsc3)CC2)c1,+
COc1ccc(C(O)=C2C(=O)C(=O)N(CCCN(C)C)C2c2ccccc2F)cc1OC (centres undefined),i
CCN(CC)CC#CC(C)(O)C(C)C (centres undefined),i
C=CCc1cc(OC)ccc1OCCOCCN1CCN(C)CC1,i
COc1ccc(N2CCN(c3cc(N4CCN(C)CC4)ccc3[N+](=O)[O-])CC2)cc1,i
CCC(Sc1cccs1)C(=O)Nc1cc(C)on1 (centres undefined),i
Cc1cccc(OCCCN2CCCCC2)c1C,i
Cc1c(Cl)cccc1NC(=O)CCc1ccccc1,i
O=[N+]([O-])c1ccccc1CN1CCN(CC2CC=CCC2)CC1 (centres undefined),i
CCOc1ccccc1N1CCN(C(=O)C2CCN(CC3CCCCC3)CC2)CC1,i
SMILES,Algae TAG accum
C1=CC2CC1CC2CN1CCN(Cc2ccncc2)CC1 (centres undefined),i
O=[N+]([O-])c1ccccc1CN1CCN(CC2CC3C=CC2C3)CC1 (centres undefined),+
COc1ccc(C(=O)Nc2ccc(C(C)C)cc2)cc1[N+](=O)[O-],i
COc1cc(C(=O)Nc2ccc(C(=O)NCC(C)C)cc2)cc(OC)c1OC,i
COc1ccccc1C(=O)Nc1ccc(-c2nnc(SCC(=O)NC3CC3)n2C)cc1,i
COc1cc(-c2ccc(NC(=O)c3ccco3)c(OC)c2)ccc1NC(=O)c1ccco1,+
c1coc(CN2CCN(Cc3ccncc3)CC2)c1,i
COc1ccc([N+](=O)[O-])cc1NS(=O)(=O)c1ccc(NC(C)=O)cc1,i
Cc1ccc(C(C)C)cc1OCCCN1CCNCC1,i
Cc1ccc(OCC(=O)Nc2ccc([N+](=O)[O-])cc2)c(Br)c1,i
Clc1ccccc1-c1nnc(-c2ccccc2Cl)o1,i
COc1ccc(-c2ncnn2-c2sc3c(c2C#N)CCCC3)cc1OC,i
O=[N+]([O-])c1ccccc1S(=O)(=O)N1CCN(Cc2ccccn2)CC1,i
CCOc1ccc(N(C(C)C(N)=O)S(C)(=O)=O)cc1 (centres undefined),i
Cc1cc(Br)ccc1OCC(=O)N1CCc2ccccc2C1,i
COc1ccccc1CN1CCC(C(=O)N2CCN(Cc3ccccc3)CC2)CC1,i
CCOc1cc(CN2CCN(c3ccc(F)cc3)CC2)ccc1OC,i
COc1ccc(Br)cc1C(=O)Nc1cc([N+](=O)[O-])ccc1C,i
Cc1nnc(N2C(=O)c3ccccc3C2=O)s1,i
CC(C)(C)NC(=O)c1ccccc1NC(=O)c1ccccc1I,i
COc1ccc(CCNC(=O)COc2ccc(Br)cc2Cl)cc1OC,i
Cc1c(-c2ccc(Br)cc2)[n+](=O)c(-c2ccccc2)cn1[O-],i
OC(COc1ccc(Br)cc1)CN1CCCCCC1 (centres undefined),+
C1CCN(C2CCN(C3C4CC5CC(C4)CC3C5)CC2)CC1 (centres undefined),i
C=CCc1cc(C)ccc1OCCOCCN1CCOCC1,i
SMILES,Algae TAG accum
COc1cc(CN2CCN(C3CCN(Cc4ccccc4)CC3)CC2)cc(OC)c1O,i
O=C(C1CCN(CC2CCCCC2)CC1)N1CCN(c2ccccc2)CC1,i
COc1ccc(C(=O)c2ccc(N3CCOCC3)c([N+](=O)[O-])c2)cc1,i
CCN(Cc1ccccc1)C(=O)C1CCNCC1,i
Cc1ccccc1C(=O)Nc1ccccc1C(=O)NCc1ccccc1,i
COc1cccc(OC)c1OCCCOc1cccc(Cl)c1Cl,i
NS(=O)(=O)c1ccc(CNC(=O)c2cc(-c3ccc4c(c3)OCO4)nc3ccccc23)cc1,i
OC(COc1ccc(Br)cc1)CN1CCOCC1 (centres undefined),i
O=c1c2c(nc3[nH]ncn13)-c1ccccc1CC21CCCCC1,i
CC(C)Oc1ccc(C(=O)Nc2ccccc2C(N)=O)cc1,i
CCCC(=O)Nc1ccc(Br)c(C)c1,i
Cc1cc(C(C)(C)C)ccc1OCCN1CCN(C)CC1,+
Cc1ccc(S(=O)(=O)n2cccn2)cc1,+
Cc1cccc(C(=O)NCC(C)CN(C)C)c1 (centres undefined),i
Cc1ccc(OCC(=O)Nc2ccc(Br)cc2C)c(C)c1,i
COc1ccccc1CC(=O)Nc1cccc(I)c1,i
COc1ccc(CCNC(=O)C(Cl)(Cl)Cl)cc1OC,i
COCC(C)NC1C2CC3CC(C2)CC1C3 (centres undefined),i
COc1ccc(CCNC(=O)C(=O)NC2CCCCCC2)cc1OC,i
